# Measurements taken from PubChem BioAssay AID743455 (The Scripps Research Institute Molecular Screening Center, 2014).
# The other results are listed elsewhere or left out. A number with no mark means an inactive call.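 Rule for the calls: active = IC50 at or below 10 µM; inactive = IC50 above 10 µM.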
# Assay: BODIPY product fluorescence quenching artefacts – biochemical, QFRET, 535nm, artefact control for HGIII-sPLA2 inhibitor project, dose response (AID 743455)
# Details: BODIPY FL product fluorescence interference, cell-free
row,Compound,IC50
1,COc1ccc(C(=O)NC(=S)NNC(=O)c2c(-c3ccccc3)noc2C)cc1,> 122 µM
2,Cn1cc(Cl)c(C(=O)NNC(=S)Nc2cccc(Cl)c2)n1,> 122 µM
3,COc1ccc2c(c1)c(=Cc1ccc(N(C)C)cc1)c1cc(-c3ccccc3)[n+](C)n12,> 122 µM
4,O=C(N/N=C/c1cc(Cl)cc([N+](=O)[O-])c1O)C(O)(c1ccccc1)c1ccccc1,> 122 µM
5,O=C(NNC(=S)NC1CCCCC1)c1ccccc1Cl,> 122 µM
6,Cc1ccc2sc(NNC(=O)c3ccc4c(c3)OCCO4)nc2c1C,> 122 µM
7,COc1ccc(Cl)cc1C(=O)NNC(=S)NC1CCCC1,> 122 µM
8,CC(C)CC(=O)NC(=S)NNC(=O)c1cccc([N+](=O)[O-])c1,> 122 µM
9,O=C(NNC(=S)Nc1ccc(Br)cc1Cl)c1ccco1,> 122 µM
10,C/C(=N\NC(=S)Nc1ccc(C)cc1)c1cc2ccccc2o1,> 122 µM
11,Cc1cccc(-n2cnc(C(=O)NNC(=S)Nc3ccccc3)c2)n1,> 122 µM
12,O=C1C(=O)N(Cc2ccc(-c3ccsc3)cc2)c2ccc(OC(F)(F)F)cc21,> 122 µM
13,O=C(NNC(=S)Nc1ccc(F)cc1)[C@H]1C[C@@H]1c1ccccc1,> 122 µM
